# Laboratory results as given in publication PMC7862700, “An all-to-all approach to the identification of sequence-specific readers for epigenetic DNA modifications on cytosine”.
# Legend:
# Test in all cases: DAPPL (digital affinity profiling via proximity ligation, sequencing); 10 mM Tris-HCl pH 7.5, 50 mM NaCl, 1 mM DTT, 4% glycerol, room temperature, 30 min; GST-TFs on glutathione beads, 16-mer random dsDNA library, 0.1% formaldehyde crosslink after washing; high values mean tight binding
# Conditions in all cases: protein: recombinant; tags: N-terminal GST; dsDNA, one strand shown
# FEV = biological target: T1, FEV (Homo sapiens, UniProt Q99581 1-238)
# T1 sequence: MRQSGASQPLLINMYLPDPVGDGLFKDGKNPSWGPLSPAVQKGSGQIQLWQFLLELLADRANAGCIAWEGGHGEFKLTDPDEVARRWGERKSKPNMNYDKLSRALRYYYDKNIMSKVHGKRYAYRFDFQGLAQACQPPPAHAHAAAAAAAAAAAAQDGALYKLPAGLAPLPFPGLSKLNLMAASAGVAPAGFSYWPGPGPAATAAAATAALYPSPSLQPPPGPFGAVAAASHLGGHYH
# Summary of the method: (§1)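 A tag-only sample was pooled with DNA-barcoded human transcription factors that had been expressed in yeast as GST fusions and captured on glutathione beads. The pools were incubated for 30 min at room temperature with 200 nmole of a random double-stranded 16-mer DNA library in Tris/NaCl/DTT/glycerol buffer, then washed, crosslinked with 0.1% formaldehyde, proximity-ligated (BsaI/T4 ligase, 1 h, 37 °C), PCR-amplified and sequenced on an Illumina NextSeq500. Binding signal is each hexamer's read frequency for a factor divided by its frequency for the tag-only sample.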
# ETV5 = ETV5 (Homo sapiens, UniProt P41161 1-510)
# Summary of the method: as §1
# SPIC = biological target: T2, SPIC (Homo sapiens, UniProt Q8N5J4 1-248)
# T2 sequence: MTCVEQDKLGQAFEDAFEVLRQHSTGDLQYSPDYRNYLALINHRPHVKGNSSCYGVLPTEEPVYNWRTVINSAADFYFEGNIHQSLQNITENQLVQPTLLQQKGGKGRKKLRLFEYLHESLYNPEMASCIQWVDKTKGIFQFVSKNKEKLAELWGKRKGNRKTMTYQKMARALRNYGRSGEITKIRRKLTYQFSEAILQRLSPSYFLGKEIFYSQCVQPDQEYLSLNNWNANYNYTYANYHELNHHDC
# Summary of the method: as §1
# ELF4 = ELF4 (Homo sapiens, UniProt Q99607 1-663)
# Summary of the method: as §1
# ELK4 = biological target: T3, ELK4 (Homo sapiens, UniProt P28324-2 1-405)
# T3 sequence: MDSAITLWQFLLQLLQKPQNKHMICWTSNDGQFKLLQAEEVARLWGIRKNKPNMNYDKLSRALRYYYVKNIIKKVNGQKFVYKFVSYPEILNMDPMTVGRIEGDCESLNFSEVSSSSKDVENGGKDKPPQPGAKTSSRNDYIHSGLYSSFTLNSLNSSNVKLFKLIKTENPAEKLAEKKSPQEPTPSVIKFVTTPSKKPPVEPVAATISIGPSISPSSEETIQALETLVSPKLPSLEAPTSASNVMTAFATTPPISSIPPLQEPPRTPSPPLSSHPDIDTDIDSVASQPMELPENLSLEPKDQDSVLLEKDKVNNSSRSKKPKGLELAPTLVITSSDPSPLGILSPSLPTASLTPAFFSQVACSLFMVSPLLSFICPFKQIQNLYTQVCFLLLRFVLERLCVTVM
# Summary of the method: as §1
# ETV2 = biological target: T4, ETV2 (Homo sapiens, UniProt O00321 1-342)
# T4 sequence: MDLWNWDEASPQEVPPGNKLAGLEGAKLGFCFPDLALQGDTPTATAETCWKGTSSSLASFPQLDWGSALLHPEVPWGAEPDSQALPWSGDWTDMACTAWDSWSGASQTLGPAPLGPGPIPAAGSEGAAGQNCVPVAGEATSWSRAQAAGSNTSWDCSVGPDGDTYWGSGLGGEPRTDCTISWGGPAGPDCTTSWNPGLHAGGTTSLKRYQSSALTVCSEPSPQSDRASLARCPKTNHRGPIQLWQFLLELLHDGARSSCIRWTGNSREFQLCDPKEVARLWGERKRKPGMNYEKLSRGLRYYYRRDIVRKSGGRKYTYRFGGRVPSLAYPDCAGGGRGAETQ
# Summary of the method: as §1
# ELF3 = biological target: T5, ELF3 (Homo sapiens, UniProt P78545 1-371)
# T5 sequence: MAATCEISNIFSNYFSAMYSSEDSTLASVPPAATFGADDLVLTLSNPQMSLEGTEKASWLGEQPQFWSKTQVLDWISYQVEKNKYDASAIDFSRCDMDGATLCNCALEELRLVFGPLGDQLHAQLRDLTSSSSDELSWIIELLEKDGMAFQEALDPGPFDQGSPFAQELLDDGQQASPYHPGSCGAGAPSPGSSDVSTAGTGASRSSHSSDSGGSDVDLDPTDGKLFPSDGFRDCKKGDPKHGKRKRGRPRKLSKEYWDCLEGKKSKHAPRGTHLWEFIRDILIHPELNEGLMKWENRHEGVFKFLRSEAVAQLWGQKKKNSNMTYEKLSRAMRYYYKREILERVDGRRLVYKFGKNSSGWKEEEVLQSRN
# Summary of the method: as §1
# CRX = CRX (Homo sapiens, UniProt O43186 1-299)
# Summary of the method: as §1
# ETV1 = ETV1 (Homo sapiens, UniProt P50549 1-477)
# Summary of the method: as §1
# ERF = biological target: T6, ERF (Homo sapiens, UniProt P50548 1-548)
# T6 sequence: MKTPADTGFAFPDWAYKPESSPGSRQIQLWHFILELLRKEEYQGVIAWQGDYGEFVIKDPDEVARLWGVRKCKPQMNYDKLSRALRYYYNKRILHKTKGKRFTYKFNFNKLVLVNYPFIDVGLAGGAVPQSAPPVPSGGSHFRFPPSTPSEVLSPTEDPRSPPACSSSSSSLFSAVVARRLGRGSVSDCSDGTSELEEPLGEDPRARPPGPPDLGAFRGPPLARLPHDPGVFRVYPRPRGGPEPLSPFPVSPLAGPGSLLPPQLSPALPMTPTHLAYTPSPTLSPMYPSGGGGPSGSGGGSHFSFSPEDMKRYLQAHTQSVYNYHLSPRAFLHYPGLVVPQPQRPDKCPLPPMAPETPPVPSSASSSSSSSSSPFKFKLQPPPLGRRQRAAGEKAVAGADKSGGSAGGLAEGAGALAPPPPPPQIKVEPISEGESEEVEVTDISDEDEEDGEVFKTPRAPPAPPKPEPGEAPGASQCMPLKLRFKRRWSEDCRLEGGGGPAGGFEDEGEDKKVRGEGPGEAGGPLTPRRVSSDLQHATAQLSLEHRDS
# Summary of the method: as §1
# ETV3L = biological target: T7, ETV3L (Homo sapiens, UniProt Q6ZN32 1-361)
# T7 sequence: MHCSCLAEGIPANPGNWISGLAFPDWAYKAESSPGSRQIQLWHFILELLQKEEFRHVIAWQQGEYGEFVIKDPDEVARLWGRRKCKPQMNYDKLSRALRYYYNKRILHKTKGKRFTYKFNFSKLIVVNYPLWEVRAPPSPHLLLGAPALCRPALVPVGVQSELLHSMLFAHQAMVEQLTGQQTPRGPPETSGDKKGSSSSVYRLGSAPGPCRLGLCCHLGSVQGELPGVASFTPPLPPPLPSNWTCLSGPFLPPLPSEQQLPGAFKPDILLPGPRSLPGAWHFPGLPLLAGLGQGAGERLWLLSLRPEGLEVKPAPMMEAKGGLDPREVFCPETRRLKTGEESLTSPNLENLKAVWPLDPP
# Summary of the method: as §1
# ETS2 = biological target: T8, ETS2 (Homo sapiens, UniProt P15036 1-469)
# T8 sequence: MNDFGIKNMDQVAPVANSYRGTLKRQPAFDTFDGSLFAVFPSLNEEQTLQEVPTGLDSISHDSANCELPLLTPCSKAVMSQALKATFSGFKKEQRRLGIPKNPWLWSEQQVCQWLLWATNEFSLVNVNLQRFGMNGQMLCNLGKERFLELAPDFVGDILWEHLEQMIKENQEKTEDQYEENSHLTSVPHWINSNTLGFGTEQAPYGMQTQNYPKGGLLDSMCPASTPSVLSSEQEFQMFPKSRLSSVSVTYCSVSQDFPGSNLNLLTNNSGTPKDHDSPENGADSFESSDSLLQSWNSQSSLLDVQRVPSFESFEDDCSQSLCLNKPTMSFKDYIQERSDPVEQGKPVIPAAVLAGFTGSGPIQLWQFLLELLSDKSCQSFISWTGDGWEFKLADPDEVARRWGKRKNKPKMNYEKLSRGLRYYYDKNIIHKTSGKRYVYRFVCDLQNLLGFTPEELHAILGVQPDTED
# Summary of the method: as §1
# SPDEF = biological target: T9, SPDEF (Homo sapiens, UniProt O95238 1-335)
# T9 sequence: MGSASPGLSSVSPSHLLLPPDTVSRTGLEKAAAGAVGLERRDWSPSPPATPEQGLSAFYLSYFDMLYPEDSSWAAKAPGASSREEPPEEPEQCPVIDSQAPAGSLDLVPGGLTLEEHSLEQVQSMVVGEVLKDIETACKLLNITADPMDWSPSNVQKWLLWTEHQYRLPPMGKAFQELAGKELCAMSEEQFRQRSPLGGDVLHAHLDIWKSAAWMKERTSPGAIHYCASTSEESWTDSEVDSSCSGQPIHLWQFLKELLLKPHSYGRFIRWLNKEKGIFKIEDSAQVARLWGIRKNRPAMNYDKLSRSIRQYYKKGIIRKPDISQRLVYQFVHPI
# Summary of the method: as §1
# ETV7 = biological target: T10, ETV7 (Homo sapiens, UniProt Q9Y603 1-341)
# T10 sequence: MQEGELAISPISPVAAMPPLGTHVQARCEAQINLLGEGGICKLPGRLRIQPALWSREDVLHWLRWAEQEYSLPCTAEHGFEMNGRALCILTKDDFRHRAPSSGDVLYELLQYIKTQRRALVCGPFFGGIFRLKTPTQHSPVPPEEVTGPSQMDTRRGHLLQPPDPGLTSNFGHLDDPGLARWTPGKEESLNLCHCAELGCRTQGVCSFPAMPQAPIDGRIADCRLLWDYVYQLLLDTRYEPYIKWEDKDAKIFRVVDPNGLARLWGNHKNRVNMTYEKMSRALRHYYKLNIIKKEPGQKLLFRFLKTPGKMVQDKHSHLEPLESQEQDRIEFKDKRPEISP
# Summary of the method: as §1
# ELF5 = biological target: T11, ELF5 (Homo sapiens, UniProt Q9UKW6-2 1-255)
# T11 sequence: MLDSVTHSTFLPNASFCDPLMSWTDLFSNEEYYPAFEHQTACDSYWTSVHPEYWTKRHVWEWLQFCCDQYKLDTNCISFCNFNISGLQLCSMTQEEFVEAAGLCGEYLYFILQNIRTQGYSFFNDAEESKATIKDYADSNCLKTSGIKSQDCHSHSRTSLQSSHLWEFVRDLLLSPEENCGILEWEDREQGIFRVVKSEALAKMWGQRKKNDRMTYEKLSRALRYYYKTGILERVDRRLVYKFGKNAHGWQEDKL
# Summary of the method: as §1
# ETV3 = biological target: T12, ETV3 (Homo sapiens, UniProt P41162-2 1-143)
# T12 sequence: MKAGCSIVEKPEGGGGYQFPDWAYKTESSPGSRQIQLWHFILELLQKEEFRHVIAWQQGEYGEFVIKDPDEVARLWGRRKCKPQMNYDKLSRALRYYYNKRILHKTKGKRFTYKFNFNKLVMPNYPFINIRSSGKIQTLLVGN
# Summary of the method: as §1
# ETV6 = ETV6 (Homo sapiens, UniProt P41212 1-452)
# Summary of the method: as §1
# Sequence of CRX (O43186 whole entry): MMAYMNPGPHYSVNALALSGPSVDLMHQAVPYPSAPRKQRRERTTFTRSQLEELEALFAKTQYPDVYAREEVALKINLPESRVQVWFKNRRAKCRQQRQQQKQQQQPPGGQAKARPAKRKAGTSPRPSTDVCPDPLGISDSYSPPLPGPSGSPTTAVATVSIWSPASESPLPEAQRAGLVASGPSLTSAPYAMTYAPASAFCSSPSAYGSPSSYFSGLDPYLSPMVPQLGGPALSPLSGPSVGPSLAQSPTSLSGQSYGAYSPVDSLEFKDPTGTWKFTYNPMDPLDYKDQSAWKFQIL
# Sequence of ETV1 (P50549 whole entry): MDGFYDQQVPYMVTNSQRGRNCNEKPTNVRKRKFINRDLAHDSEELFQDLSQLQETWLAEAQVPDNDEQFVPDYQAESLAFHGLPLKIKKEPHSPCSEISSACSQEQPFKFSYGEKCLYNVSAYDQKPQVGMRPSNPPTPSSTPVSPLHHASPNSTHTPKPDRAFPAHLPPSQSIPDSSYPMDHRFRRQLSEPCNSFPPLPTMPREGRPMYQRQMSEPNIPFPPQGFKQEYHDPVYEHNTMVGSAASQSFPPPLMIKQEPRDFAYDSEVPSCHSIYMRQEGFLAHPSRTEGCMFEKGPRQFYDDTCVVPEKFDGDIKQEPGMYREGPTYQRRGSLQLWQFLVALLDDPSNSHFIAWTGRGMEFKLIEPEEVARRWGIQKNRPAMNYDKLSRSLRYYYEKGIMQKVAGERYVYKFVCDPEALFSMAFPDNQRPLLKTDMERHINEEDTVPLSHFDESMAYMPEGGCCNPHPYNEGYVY
# Sequence of ELF4 (Q99607 whole entry): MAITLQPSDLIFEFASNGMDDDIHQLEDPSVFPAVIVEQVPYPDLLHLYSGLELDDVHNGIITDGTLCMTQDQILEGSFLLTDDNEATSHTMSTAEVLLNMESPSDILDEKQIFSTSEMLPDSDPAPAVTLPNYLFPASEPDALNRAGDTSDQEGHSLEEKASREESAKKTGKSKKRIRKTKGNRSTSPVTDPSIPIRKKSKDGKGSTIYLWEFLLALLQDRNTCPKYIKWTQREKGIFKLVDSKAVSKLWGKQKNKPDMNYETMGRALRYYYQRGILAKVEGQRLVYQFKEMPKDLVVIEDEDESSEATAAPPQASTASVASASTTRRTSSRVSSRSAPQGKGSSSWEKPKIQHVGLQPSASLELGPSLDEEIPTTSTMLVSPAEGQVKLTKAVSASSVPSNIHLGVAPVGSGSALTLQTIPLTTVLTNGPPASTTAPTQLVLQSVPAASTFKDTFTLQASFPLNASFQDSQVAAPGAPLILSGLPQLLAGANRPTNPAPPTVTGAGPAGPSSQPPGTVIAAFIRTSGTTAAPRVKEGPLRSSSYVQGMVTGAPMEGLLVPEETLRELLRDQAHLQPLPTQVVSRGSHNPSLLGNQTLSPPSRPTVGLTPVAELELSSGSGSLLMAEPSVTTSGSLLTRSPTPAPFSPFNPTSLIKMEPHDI
# Sequence of ETV5 (P41161 whole entry): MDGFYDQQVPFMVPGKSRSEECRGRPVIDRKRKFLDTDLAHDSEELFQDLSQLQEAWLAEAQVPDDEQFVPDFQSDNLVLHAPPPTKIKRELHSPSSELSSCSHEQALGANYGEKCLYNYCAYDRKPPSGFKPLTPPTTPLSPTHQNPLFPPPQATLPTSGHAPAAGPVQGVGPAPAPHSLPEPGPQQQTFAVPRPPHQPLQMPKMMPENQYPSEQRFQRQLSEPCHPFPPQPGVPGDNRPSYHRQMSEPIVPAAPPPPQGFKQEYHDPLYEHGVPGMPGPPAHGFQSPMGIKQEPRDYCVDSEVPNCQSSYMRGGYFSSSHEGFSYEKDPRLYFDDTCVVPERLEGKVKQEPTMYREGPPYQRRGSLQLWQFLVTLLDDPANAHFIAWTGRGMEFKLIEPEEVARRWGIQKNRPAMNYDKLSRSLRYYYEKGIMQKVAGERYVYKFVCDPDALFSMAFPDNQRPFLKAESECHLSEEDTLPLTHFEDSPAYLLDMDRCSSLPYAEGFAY
# Sequence of ETV6 (P41212 whole entry): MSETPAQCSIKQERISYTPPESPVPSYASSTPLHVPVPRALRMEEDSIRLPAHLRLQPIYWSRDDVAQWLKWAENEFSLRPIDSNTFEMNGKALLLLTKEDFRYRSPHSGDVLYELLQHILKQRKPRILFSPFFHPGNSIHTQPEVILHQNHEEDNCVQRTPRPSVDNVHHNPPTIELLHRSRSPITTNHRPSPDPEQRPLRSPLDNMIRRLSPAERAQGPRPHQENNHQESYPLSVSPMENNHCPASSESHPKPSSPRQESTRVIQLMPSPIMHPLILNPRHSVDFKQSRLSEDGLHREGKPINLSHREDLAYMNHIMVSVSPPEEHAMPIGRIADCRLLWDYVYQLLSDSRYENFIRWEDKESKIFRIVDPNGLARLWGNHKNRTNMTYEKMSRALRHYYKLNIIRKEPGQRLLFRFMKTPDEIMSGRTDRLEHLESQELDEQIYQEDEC
sequence,measurement,setting,value
TGTTGA,binding signal,FEV,"1.07 fold enrichment (6-mer frequency, TF over GST control)"
same,binding signal,ETV5,"1.07 fold enrichment (6-mer frequency, TF over GST control)"
same,binding signal,SPIC,"1.15 fold enrichment (6-mer frequency, TF over GST control)"
same,binding signal,ELF4,"1.1 fold enrichment (6-mer frequency, TF over GST control)"
same,binding signal,ELK4,"1.16 fold enrichment (6-mer frequency, TF over GST control)"
same,binding signal,ETV2,"1.12 fold enrichment (6-mer frequency, TF over GST control)"
same,binding signal,ELF3,"1.09 fold enrichment (6-mer frequency, TF over GST control)"
same,binding signal,CRX,"1.02 fold enrichment (6-mer frequency, TF over GST control)"
same,binding signal,ETV1,"1.07 fold enrichment (6-mer frequency, TF over GST control)"
same,binding signal,ERF,"1.13 fold enrichment (6-mer frequency, TF over GST control)"
same,binding signal,ETV3L,"1.17 fold enrichment (6-mer frequency, TF over GST control)"
same,binding signal,ETS2,"1.11 fold enrichment (6-mer frequency, TF over GST control)"
same,binding signal,SPDEF,"1.23 fold enrichment (6-mer frequency, TF over GST control)"
same,binding signal,ETV7,"1.18 fold enrichment (6-mer frequency, TF over GST control)"
same,binding signal,ELF5,"1.08 fold enrichment (6-mer frequency, TF over GST control)"
same,binding signal,ETV3,"1.11 fold enrichment (6-mer frequency, TF over GST control)"
same,binding signal,ETV6,"1.01 fold enrichment (6-mer frequency, TF over GST control)"
TGCATA,binding signal,FEV,"1.13 fold enrichment (6-mer frequency, TF over GST control)"
same,binding signal,ETV5,"1.14 fold enrichment (6-mer frequency, TF over GST control)"
same,binding signal,SPIC,"1.17 fold enrichment (6-mer frequency, TF over GST control)"
same,binding signal,ELF4,"1.2 fold enrichment (6-mer frequency, TF over GST control)"
same,binding signal,ELK4,"1.13 fold enrichment (6-mer frequency, TF over GST control)"
same,binding signal,ETV2,"1.02 fold enrichment (6-mer frequency, TF over GST control)"
same,binding signal,ELF3,"1.03 fold enrichment (6-mer frequency, TF over GST control)"
same,binding signal,CRX,"1.01 fold enrichment (6-mer frequency, TF over GST control)"
same,binding signal,ETV1,"1.07 fold enrichment (6-mer frequency, TF over GST control)"
same,binding signal,ERF,"1.09 fold enrichment (6-mer frequency, TF over GST control)"
same,binding signal,ETV3L,"1.23 fold enrichment (6-mer frequency, TF over GST control)"
same,binding signal,ETS2,"1.17 fold enrichment (6-mer frequency, TF over GST control)"
same,binding signal,SPDEF,"1.18 fold enrichment (6-mer frequency, TF over GST control)"
same,binding signal,ETV7,"1.23 fold enrichment (6-mer frequency, TF over GST control)"
same,binding signal,ELF5,"1.06 fold enrichment (6-mer frequency, TF over GST control)"
same,binding signal,ETV3,"1.11 fold enrichment (6-mer frequency, TF over GST control)"
same,binding signal,ETV6,"1.05 fold enrichment (6-mer frequency, TF over GST control)"
